Measured values reported in publication PMC12136788.
Positions count from the first letter of the chain named. Over roughly 5,800 sequences, “enrichment r” has its median near 0.68; the highest 2% begin near 11. The list comes from a sample in which the highest values are over-represented; it also holds similar and randomly drawn sequences.

T1: UNK ZnF1-6 (called full-length) (human, UniProt Q9C0B0 30-357)
T1 sequence: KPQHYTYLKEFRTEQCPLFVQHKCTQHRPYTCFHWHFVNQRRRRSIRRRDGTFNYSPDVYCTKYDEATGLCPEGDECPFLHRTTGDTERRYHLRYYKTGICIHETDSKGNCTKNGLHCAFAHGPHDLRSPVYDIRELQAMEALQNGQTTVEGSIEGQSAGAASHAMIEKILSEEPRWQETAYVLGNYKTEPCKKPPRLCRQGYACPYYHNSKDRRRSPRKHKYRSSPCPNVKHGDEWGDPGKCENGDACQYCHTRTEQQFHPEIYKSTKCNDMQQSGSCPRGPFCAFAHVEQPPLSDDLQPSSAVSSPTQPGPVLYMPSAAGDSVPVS

B1: chr2:96185838:96185916:-|3pUTR|ENSG00000084090|msi1_unk|FALSE|overlapping (ssRNA)
RNA: GGGAGUUCUACAGUCCGACGAUCUGGGAGACUAAUCCUUUUAGAUAGUAGCUUUUUGAUGCUCAAAACAUCACAUUUAAAUUUAGUUUAAAAAUUUUUUAACUUUUGUGUCAAAUAGGAGUUGAGGAAUUGAGCAGGAUUCUACAACAGAGGAUUGAGCAUCA
B2: chr16:2708819:2708933:+|3pUTR|ENSG00000167977|unk|FALSE|unique (ssRNA)
RNA: GGGAGUUCUACAGUCCGACGAUCCUCUCUGGGGAGCUGCUGGCCGCUUAGCGUUGUUUGAUUUUUGACCUUGACAUAGUAGAUAGGCUUGUGGUUUUUUUAAUUUAAAGAUAUUAAGACUUAAUUCACUAAAAUUUAUUCUAACAACAGAGGAUUGAGCAUCA
B3: chr2:216672738:216672882:-|3pUTR|ENSG00000115461|msi1|FALSE|unique (ssRNA)
RNA: GGGAGUUCUACAGUCCGACGAUCUUCUCUUAGGCUUUUGUUUCUAUUUCAAACAUACUUUCUUGGUUUUCUAAUGGAGUAUAUAGUUUAGUCAUUUCACAGACUCUGGCCUCCUCUCCUGAAAUCCUUUUGGAUGGGGAAAGGCAACAGAGGAUUGAGCAUCA
B4: chr5:6669452:6669553:+|3pUTR|ENSG00000145545|unk|FALSE|unique (ssRNA)
RNA: GGGAGUUCUACAGUCCGACGAUCCAUCUCAUCUGGAGUUUUUAAAUGCCAUUUGUUUCAGUUGUCUUUAACAACAUAAUAAAUAGACUUUGCCAUUUAACAAGGUAGCUCAAAUUCUUUUACUAAUUGUUACAUCGAAACAUUCAACAGAGGAUUGAGCAUCA
B5: ENSG00000168615:stop:overlap|stop_codon|ENSG00000168615|stop_codon|NA|stop_codon (ssRNA)
RNA: GGGAGUUCUACAGUCCGACGAUCCUGGCCAGAAUACCCAAAAUAAUUGGCAGAUGUCAAAUUUGGCUUUCUGUGUUUAUUACUAGAGCAUAAACAUUUCUAGUUUUGUUUGAGUGUUUUACAGUCCUUUUUGGCAGUUAGGUACAACAGAGGAUUGAGCAUCA
B6: chr16:2708819:2708933:+|3pUTR|ENSG00000167977|unk|total|mutant (ssRNA)
RNA: B2 RNA with U48C, A49C, U76C, A77C, U79C, A80C, U83C, A84C
B7: chr10:98383567:98383797:-|three_prime_utr|ENSG00000119943|control|control|control (ssRNA)
RNA: GGGAGUUCUACAGUCCGACGAUCCCACCCCUGAAUUCCAAGUGCUCCAUUGGAUCAGCUUCCCAGGAAGUUCAGCUUCGGGUUAGUACAUAAGGCCACCACAAUGCUCAAGAAAUUAUUUUAGAAAAAACGUACGAGUUACAUCAACAGAGGAUUGAGCAUCA
B8: chr12:103777333:103777434:-|3pUTR|ENSG00000111696|msi1|total|mutant (ssRNA)
RNA: GGGAGUUCUACAGUCCGACGAUCUCCUGAACAUUUACGGGCUAUGCAUUGGGAACUGCAGGGGCACAGUGAUGGGCAAAGAUCCGCUGCUUCCAGAAGGCUGAUUUCGUGGGCUCCACAAUGGUAAAACGCUGCUGUGAGUGGCAACAGAGGAUUGAGCAUCA
B9: chr21:14371318:14371404:-|3pUTR|ENSG00000155304|msi1_unk|total|mutant (ssRNA)
RNA: GGGAGUUCUACAGUCCGACGAUCUAUGAAUAACAAUCUGAAGUCUUUUCAUAAAAAAAAUUAAUAAACUUCCGUUGUACAUUCCGCCAGUGUUAUUUGAAGUAUGUAACUUUUAAAAUAUUAAGUGUCUUGUAUGAUCCGAAUCAACAGAGGAUUGAGCAUCA
B10: chr5:160402147:160402258:-|3pUTR|ENSG00000164609|unk|FALSE|unique (ssRNA)
RNA: GGGAGUUCUACAGUCCGACGAUCAUGGUUUACAUUACCGUUUGUUUUCAUUGUGAUUGCCCCUAUGUAACAAUCAUGAAUAUUAGAUUUUUUAAAUUGUAGAAUAUCCUAAUAUUUAUAGCCAGCAGCUGUUACUUUGUUUGUCAACAGAGGAUUGAGCAUCA
B11: chr7:152122106:152122213:+|3pUTR|ENSG00000178234|unk|FALSE|unique (ssRNA)
RNA: GGGAGUUCUACAGUCCGACGAUCAGUGGUUUUUAUCUGAUCAGGAACUUGUCAUGAUUUCCUUUCUUAGACUUCAUAGGAGAUAGUGCUUUAAAAAAAAAAAAAACUUCUAUUAUUUGUUUAGUAUGUUGUAAGUAGAUCAUUCAACAGAGGAUUGAGCAUCA
B12: chr10:121957106:121957207:-|3pUTR|ENSG00000107672|msi1|FALSE|bound_elsewhere (ssRNA)
RNA: GGGAGUUCUACAGUCCGACGAUCUGUAUCGUACAUAUUGUAUGAUUCAACAUUUUUAAAGGCAGAUUGUUUUUAGUAAAAUGUAGCUUUUGAUAGUUAAUAAAUUUGUCAUGGUUGUCUUUGAUUAAAGGAAACUCACCGCCACAACAGAGGAUUGAGCAUCA
B13: chr14:100278170:100278208:+|3pUTR|ENSG00000100811|msi1_unk|FALSE|overlapping (ssRNA)
RNA: GGGAGUUCUACAGUCCGACGAUCGCUAUCUUAAUUUUGGUUGUAUUCUUUGAUGUUAACACAUUUUGUAUAAUUGUAUCGUAUAGCUGUAUUGAAUCAUGUAGUAUCAAAUAUUAGAUGUGAUUUAAUAGUGUUAAUCAAUUUCAACAGAGGAUUGAGCAUCA
B14: chr7:152122106:152122213:+|3pUTR|ENSG00000178234|unk|total|mutant (ssRNA)
RNA: B11 RNA with U67C, A68C, U76C, A77C, U83C, A84C, U121C, A122C, U135C, A136C
B15: chr11:101890673:101891278:-|three_prime_utr|ENSG00000187151|control|control|control (ssRNA)
RNA: GGGAGUUCUACAGUCCGACGAUCGUAAUGCAAGUUCUACAAUGAUAAUAUAUUAAAGAUUUUUAAAAGUUUAUCUUUUCACUUAGUGUUUCAAACAUAUUAGGCAAAAUUUAACUGUAGAUGGCAUUUAGAUGUUAUGAGUUUCAACAGAGGAUUGAGCAUCA
B16: chr4:56502255:56502306:+|3pUTR|ENSG00000174780|msi1_unk|FALSE|overlapping (ssRNA)
RNA: GGGAGUUCUACAGUCCGACGAUCAUUUCAGCUGGAGUCUGAAGAUACUUGUUUCUGUUCAAGUCCCACUUUAAAUUAUGUCUUAGGAGACUGAAAGUGGAAUCUUCUGAGCAUUCCUAAAUAUCUGCUUAGAAAUAUCAUGUGCAACAGAGGAUUGAGCAUCA

These binders were tested against T1, UNK ZnF1-6 (called full-length) (assay: nsRBNS (natural sequence RNA bind-n-seq); RBNS binding buffer (assumed for nsRBNS): 25 mM Tris pH 7.5, 150 mM KCl, 3 mM MgCl2, 0.01% Triton X-100, 500 ug/ml BSA, 20 U/ml SUPERase-In, 4 C; UNK is unkempt and MSI1 is Musashi-1; names of the RNAs are library labels; protein concentration not given here; high values mean tight binding).

Row | Binder | binding signal [enrichment R]
1 | B1 | 27.5
2 | B2 | 14.8
3 | B3 | 5.21
4 | B4 | 0.535
5 | B5 | 0.532
6 | B6 | 2.05
7 | B7 | 2.25
8 | B8 | 0.856
9 | B9 | 0.702
10 | B10 | 5.04
11 | B11 | 35
12 | B12 | 13.5
13 | B13 | 14.1
14 | B14 | 0.949
15 | B15 | 5.03
16 | B16 | 0.869
